# Results published in the supplement of paper PMC12282887.
# ± gives the standard deviation of the averaged measurements.
# Key:
# Test in all cases: promoter activity interaction Z-score (Lux/OD deviation from empty-vector control); higher = stronger promoter induction by the compound
# [1] = system: E. coli BW25113 acrABp lux reporter
# Summary of the method: (§1)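 E. coli BW25113 (wild type or marA, soxS or rob deletion) carrying low-copy luxCDABE promoter reporters grew in 40 µl LB Lennox in 384-well plates at 37°C. Each compound was tested at four 1:2 dilutions in biological duplicates. OD600 and luminescence were read every 30 min for 12 h. Areas were taken over 0–8 h (wild type) or 1–9 h (mutants), and wells below 10% of median growth area were removed. The score is the Z-transformed residual of growth-normalised luminescence fitted against the empty-vector control.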
# [2] = system: E. coli BW25113 micFp lux reporter
# Summary of the method: as §1
# [3] = system: E. coli BW25113 ompFp lux reporter
# Summary of the method: as §1
# [4] = system: E. coli BW25113 robp lux reporter
# Summary of the method: as §1
# [5] = system: E. coli BW25113 soxSp lux reporter
# Summary of the method: as §1
# [6] = system: E. coli BW25113 tolCp lux reporter
# Summary of the method: as §1
# [7] = 0.28 µg/ml, genetic background: wild type
# [8] = 0.28 µg/ml, genetic background: ΔmarA
# [9] = 0.28 µg/ml, genetic background: Δrob
# [10] = 0.28 µg/ml, genetic background: ΔsoxS
# [11] = 0.56 µg/ml, genetic background: wild type
# [12] = 0.56 µg/ml, genetic background: ΔmarA
# [13] = 0.56 µg/ml, genetic background: Δrob
# [14] = 0.56 µg/ml, genetic background: ΔsoxS
# [15] = 1.1 µg/ml, genetic background: wild type
# [16] = 1.1 µg/ml, genetic background: ΔmarA
# [17] = 1.1 µg/ml, genetic background: Δrob
# [18] = 1.1 µg/ml, genetic background: ΔsoxS
# [19] = 2.2 µg/ml, genetic background: wild type
smiles,measurement,setting,value
CC[C@H]1OC(=O)[C@H](C)[C@@H](O[C@H]2C[C@@](C)(OC)[C@@H](O)[C@H](C)O2)[C@H](C)[C@@H](O[C@@H]2O[C@H](C)C[C@H](N(C)C)[C@H]2O)[C@](C)(O)C[C@@H](C)CN(C)[C@H](C)[C@@H](O)[C@]1(C)O [Azithromycin],promoter activity interaction Z-score,[1]; [7],0.612 ± 0.28
same,promoter activity interaction Z-score,[1]; [8],-0.667 ± 0.48
same,promoter activity interaction Z-score,[1]; [9],0.324 ± 0.28
same,promoter activity interaction Z-score,[1]; [10],0.489 ± 0.8
same,promoter activity interaction Z-score,[1]; [11],1.13 ± 0.12
same,promoter activity interaction Z-score,[1]; [12],0.048 ± 0.66
same,promoter activity interaction Z-score,[1]; [13],2.23 ± 0.08
same,promoter activity interaction Z-score,[1]; [14],3.66 ± 1.6
same,promoter activity interaction Z-score,[1]; [15],4.08 ± 1
same,promoter activity interaction Z-score,[1]; [16],6.35 ± 6.2
same,promoter activity interaction Z-score,[1]; [17],3.65 ± 1.2
same,promoter activity interaction Z-score,[1]; [18],4.28 ± 1.8
same,promoter activity interaction Z-score,[1]; [19],7.14 ± 1.1
same,promoter activity interaction Z-score,[2]; [7],0.698 ± 0.19
same,promoter activity interaction Z-score,[2]; [8],-0.163 ± 0.0028
same,promoter activity interaction Z-score,[2]; [9],0.125 ± 0.087
same,promoter activity interaction Z-score,[2]; [10],0.248 ± 0.093
same,promoter activity interaction Z-score,[2]; [11],0.273 ± 0.86
same,promoter activity interaction Z-score,[2]; [12],-0.14 ± 0.018
same,promoter activity interaction Z-score,[2]; [13],0.558 ± 0.35
same,promoter activity interaction Z-score,[2]; [14],-0.483 ± 0.018
same,promoter activity interaction Z-score,[2]; [15],-0.839 ± 0.87
same,promoter activity interaction Z-score,[2]; [16],-0.439 ± 0.056
same,promoter activity interaction Z-score,[2]; [17],0.39 ± 0.33
same,promoter activity interaction Z-score,[2]; [18],-0.925 ± 0.18
same,promoter activity interaction Z-score,[2]; [19],-1.39
same,promoter activity interaction Z-score,[3]; [7],0.438 ± 0.0074
same,promoter activity interaction Z-score,[3]; [8],-0.225 ± 0.85
same,promoter activity interaction Z-score,[3]; [9],0.663 ± 0.29
same,promoter activity interaction Z-score,[3]; [10],0.266 ± 1.3
same,promoter activity interaction Z-score,[3]; [11],1.95 ± 0.52
same,promoter activity interaction Z-score,[3]; [12],1.13 ± 0.094
same,promoter activity interaction Z-score,[3]; [13],3.25 ± 1.9
same,promoter activity interaction Z-score,[3]; [14],2.77 ± 0.12
same,promoter activity interaction Z-score,[3]; [15],0.0139 ± 0.62
same,promoter activity interaction Z-score,[3]; [16],0.739 ± 3.3
same,promoter activity interaction Z-score,[3]; [17],-0.756 ± 0.22
same,promoter activity interaction Z-score,[3]; [18],3.18 ± 1.5
same,promoter activity interaction Z-score,[4]; [7],-0.606 ± 0.46
same,promoter activity interaction Z-score,[4]; [8],-2.26 ± 0.22
same,promoter activity interaction Z-score,[4]; [9],-1.42 ± 0.052
same,promoter activity interaction Z-score,[4]; [10],-1.11 ± 0.5
same,promoter activity interaction Z-score,[4]; [11],-1.97 ± 0.83
same,promoter activity interaction Z-score,[4]; [12],-2.42 ± 0.28
same,promoter activity interaction Z-score,[4]; [13],-1.4 ± 0.26
same,promoter activity interaction Z-score,[4]; [14],-1.99 ± 0.19
same,promoter activity interaction Z-score,[4]; [15],-3.21 ± 1
same,promoter activity interaction Z-score,[4]; [16],-3.49 ± 0.67
same,promoter activity interaction Z-score,[4]; [17],-2.09 ± 0.15
same,promoter activity interaction Z-score,[4]; [18],-2.73 ± 0.21
same,promoter activity interaction Z-score,[4]; [19],-3.03
same,promoter activity interaction Z-score,[5]; [7],0.146 ± 0.018
same,promoter activity interaction Z-score,[5]; [8],-0.132 ± 0.027
same,promoter activity interaction Z-score,[5]; [9],0.101 ± 0.33
same,promoter activity interaction Z-score,[5]; [10],0.569 ± 0.9
same,promoter activity interaction Z-score,[5]; [11],0.342 ± 0.019
same,promoter activity interaction Z-score,[5]; [12],-0.134 ± 0.052
same,promoter activity interaction Z-score,[5]; [13],0.401 ± 0.02
same,promoter activity interaction Z-score,[5]; [14],1.917 ± 0.018
same,promoter activity interaction Z-score,[5]; [15],2.27 ± 0.33
same,promoter activity interaction Z-score,[5]; [16],1.16 ± 0.1
same,promoter activity interaction Z-score,[5]; [17],1.69 ± 0.21
same,promoter activity interaction Z-score,[5]; [18],2.06 ± 0.22
same,promoter activity interaction Z-score,[5]; [19],2.59 ± 1.8
same,promoter activity interaction Z-score,[6]; [7],1.23 ± 0.81
same,promoter activity interaction Z-score,[6]; [8],0.138 ± 0.034
same,promoter activity interaction Z-score,[6]; [9],0.66 ± 0.69
same,promoter activity interaction Z-score,[6]; [10],2.05 ± 0.54
same,promoter activity interaction Z-score,[6]; [11],1.21 ± 1.3
same,promoter activity interaction Z-score,[6]; [12],0.283 ± 0.058
same,promoter activity interaction Z-score,[6]; [13],1.89 ± 0.14
same,promoter activity interaction Z-score,[6]; [14],2.57 ± 1.3
same,promoter activity interaction Z-score,[6]; [15],3.44 ± 0.47
same,promoter activity interaction Z-score,[6]; [16],1.58 ± 1.8
same,promoter activity interaction Z-score,[6]; [17],4.99 ± 0.58
same,promoter activity interaction Z-score,[6]; [18],4.53 ± 2
same,promoter activity interaction Z-score,[6]; [19],5.2 ± 2.8
